Assay results from PubChem BioAssay (NCI).
Where “and” joins values, the source holds several entries; their conditions need not be identical. Identical values can stand only once. This is part of a sample that, as a whole, favours compounds with a hit. Of some 83,000 tested, about 20% had one in any assay.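 Percent growth is the endpoint: 0 to 100 indicates growth inhibition (40 means 60% inhibition), 0 means no net growth, and negative values indicate cell death.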 Calls of active or inactive are those of the source. How the source made its calls: active means growth percent below 10; inactive means the rest.

Key:
Experiment in all cases: NCI-60 one-dose screen, 48 h (100 = growth as untreated, 0 = no growth, -100 = all killed)
Conditions in all cases: 10 µM unless noted
[1] = test system: SK-MEL-2 melanoma
[2] = test system: EKVX NSCLC
[3] = test system: SN12C renal
[4] = test system: UO-31 renal
[5] = test system: TK-10 renal
[6] = test system: ACHN renal
[7] = test system: CAKI-1 renal
[8] = test system: A498 renal
[9] = test system: CCRF-CEM leukemia
[10] = test system: MOLT-4 leukemia

Measured: growth

Cc1ccc(-c2nc3nc(-c4ccc(Cl)cc4)nc(N4CCCNCC4)c3o2)cc1
active: [3] -86% | [4] -78.7% | [6] -98.9% | [7] -92.3% | [9] -72.6% | [10] -71.2%
inactive: [1] 103% | [2] 123% | [5] 29.7% | [8] 95.2%

Nc1ccc(S(=O)(=O)c2ccc(N)cc2)cc1
94.8% (inactive) and -23.9% (active): [9]
inactive: [1] 122% and 113% | [2] 94.7% | [3] 101% | [4] 89.8% and 75.5% | [5] 100% | [6] 96.9% and 110% | [7] 86.6% | [8] 103% and 106% | [10] 109% and 108%

CN1C(=O)N(C)C2(c3ccccc3)N(CC(=O)Nc3ccccc3O)C(=O)NC12c1ccccc1 (stereo not given)
inactive: [1] 111% | [2] 102% | [3] 103% | [4] 74.6% | [5] 93.9% | [6] 102% | [7] 74.1% | [8] 121% | [9] 111% | [10] 102%

N=C(N)SCc1c2ccccc2c(CSC(=N)N)c2ccccc12
inactive: [1] 79.2% | [2] 76.5% | [3] 53.7% | [4] 80.8% | [5] 98.5% | [6] 51.2% | [7] 61.7% | [8] 89.9%
active: [9] 6.24% | [10] -5.95%

ON=C1CCCCCCCC1
inactive: [1] 94.9% and 100% | [2] 108% | [3] 97.2% and 102% | [4] 79.9% and 85.4% | [5] 100% | [6] 98.6% and 105% | [7] 105% and 99.8% | [8] 102% and 105% | [9] 107% and 101% | [10] 101% and 96.2%

C=C(C)[C@@H]1CC[C@]2(C)[C@H](CC(=O)N[C@H]3[C@@H]4C[C@](C)(C(=O)OC)CC[C@]4(C)CC[C@]32C)[C@@]1(C)CCC#N
inactive: [1] 95.3% | [2] 93.2% | [3] 79.4% | [4] 75.7% | [5] 104% | [6] 88% | [7] 79.2% | [8] 101% | [9] 75.1% | [10] 42.7%

O=C(/C=C\c1ccc(Cl)c(Cl)c1)c1ccccc1
inactive: [1] 119% and 109% | [2] 89.3% | [3] 96.1% and 104% | [4] 72.2% and 84.2% | [5] 80.6% and 103% | [6] 95.2% and 105% | [7] 96.7% and 89.5% | [8] 74.1% and 77.3% | [9] 45.5% and 91.1% | [10] 77.4% and 103%

O=C(CC1(O)C(=O)Nc2ccc(Br)cc21)c1ccc(Cl)cc1 (stereo not given)
inactive: [1] 97.2% | [2] 93.8% | [3] 102% | [4] 75.9% | [5] 123% | [6] 113% | [7] 98.9% | [8] 97.7% | [9] 103% | [10] 101%

CCCCC(NC(=O)CN1C(=O)/C(=C/C(C)=C/c2ccccc2)SC1=S)C(=O)O (stereo not given)
inactive: [1] 113% | [2] 98.6% | [3] 95.5% | [4] 82.9% | [5] 104% | [6] 97.2% | [7] 89.2% | [8] 68% | [9] 105% | [10] 118%

C#Cc1cc(C(=O)Nc2ccc(CN3CCN(C)CC3)c(C(F)(F)F)c2)ccc1C
inactive: [1] 91.1% | [2] 91.5% | [3] 84.5% | [4] 60.2% | [5] 94.7% | [6] 92.2% | [7] 63.7% | [8] 63.9% | [9] 74.8% | [10] 58.9%

O=C(Nc1ccc2ncsc2c1)c1csc(Nc2ccc3[nH]ncc3c2)n1
inactive: [1] 50.6% | [2] 58.6% | [3] 49.9% | [4] 50.3% | [5] 55.2% | [6] 50.5% | [7] 30.3% | [8] 36.8% | [9] 23% | [10] 49.8%

O=C(CN1C(=O)S/C(=C\C(Cl)=C\c2ccccc2)C1=O)NC1C=CS(=O)(=O)C1 (stereo not given)
active: [1] 9.43% | [3] -13.2% | [4] -78% | [5] -14.7% | [6] -57.5% | [9] 7.5% | [10] 4.12%
inactive: [2] 17.7% | [7] 16.9% | [8] 97.2%

Clc1ccc2c(c1)N(c1ncnc3ccc(-c4cnc5[nH]ccc5c4)cc13)CC2
active: [8] 8.49% | [10] -6.69%
inactive: [1] 28.3% | [2] 26.6% | [3] 26.7% | [4] 21% | [5] 26.2% | [6] 28.4% | [7] 31.4% | [9] 21.1%

O=C(/C=C/c1ccc(Cl)s1)c1ccc(Cl)s1
inactive: [1] 100% and 109% | [2] 98.3% | [3] 93.3% and 91% | [4] 82.8% | [5] 94.9% and 88.9% | [6] 93.9% and 101% | [7] 92.4% | [8] 97.8% | [9] 94.8% and 90.7% | [10] 95.1% and 88.9%

O=C1OCC2=C1C(c1cccc([N+](=O)[O-])c1)c1cc3c(cc1N2CCO)CCC3 (stereo not given)
active: [8] -5.04% | [9] 7.25%
inactive: [1] 17.7% | [2] 36.8% | [3] 36.3% | [4] 39% | [5] 60.1% | [6] 27.5% | [7] 31% | [10] 14%

CC/C(=C(/c1ccc(O)cc1)c1ccc(OCCN2CCCCCC2)cc1)c1ccc(Cl)cc1
inactive: [1] 96.5% | [2] 91.9% | [3] 74.5% | [4] 65.7% | [5] 91.6% | [6] 99.9% | [7] 95.8% | [8] 97.7% | [9] 20.7% | [10] 17%

O=C(Nc1ccc(F)cc1)c1cc2cc(Nc3nc(-c4ccccc4)nc4ccccc34)ccc2oc1=O
inactive: [1] 104% | [2] 108% | [3] 104% | [4] 83.4% | [5] 97.3% | [6] 105% | [7] 101% | [8] 102% | [9] 106% | [10] 92.9%

N#CC1C(=O)c2ccccc2C1c1ccccc1 (stereo not given)
inactive: [1] 103% | [2] 103% | [3] 101% and 98.5% | [4] 74% and 84.6% | [5] 109% and 106% | [6] 108% and 103% | [7] 92.2% and 93.6% | [8] 128% and 99.1% | [9] 98.2% and 94.2% | [10] 80.4% and 83.3%

COc1cc(/C=C2/C=C(c3ccc(C(C)(C)C)cc3)N(CCc3ccc(S(N)(=O)=O)cc3)C2=O)cc(OC)c1OC
inactive: [1] 79.2% | [2] 51.3% | [3] 64.7% | [4] 37.1% | [5] 82.1% | [6] 49.5% | [7] 71.6% | [8] 82.4% | [9] 29.3% | [10] 16.3%

COc1ccc2c(c1)c(-c1nc(-c3c[nH]c4c(Cl)nccc34)cs1)cn2C
inactive: [1] 108% | [2] 34.8% | [3] 95.9% | [4] 90.8% | [5] 35.7% | [6] 85.4% | [7] 98.7% | [8] 94.7% | [9] 93.7% | [10] 85%

CCN1CCN(C(=O)[C@]23CC[C@@H](C)[C@H](C)[C@@H]2C2=CC[C@@H]4[C@@]5(C)CCC(=O)C(C)(C)[C@@H]5CC[C@@]4(C)[C@]2(C)CC3)CC1
active: [3] 7.97% | [4] -9.67% | [6] 9.64% | [8] -17.8% | [9] -8.01% | [10] -15.9%
inactive: [1] 12.3% | [2] 28.4% | [5] 18.7% | [7] 23.8%
